Assay outcomes: PubChem BioAssay, several laboratories
Mcl-1 Bim block – inhibitors of Bim peptide binding to Mcl-1, primary screen, biochemical, bead-based flow cytometry, multiplex; Induced myeloid leukemia cell differentiation protein Mcl-1 (Homo sapiens), Q07820; Bim peptide-Mcl-1 binding; inhibition, % at 10 µM; 190,000 tested, 0.1% active; AID 1009, 2008; in the data active means inhibition above about 40%;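 further: 0% = no compound tracer wells and 100% = peptide blocker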
Target sequence (Q07820 whole entry, looked up): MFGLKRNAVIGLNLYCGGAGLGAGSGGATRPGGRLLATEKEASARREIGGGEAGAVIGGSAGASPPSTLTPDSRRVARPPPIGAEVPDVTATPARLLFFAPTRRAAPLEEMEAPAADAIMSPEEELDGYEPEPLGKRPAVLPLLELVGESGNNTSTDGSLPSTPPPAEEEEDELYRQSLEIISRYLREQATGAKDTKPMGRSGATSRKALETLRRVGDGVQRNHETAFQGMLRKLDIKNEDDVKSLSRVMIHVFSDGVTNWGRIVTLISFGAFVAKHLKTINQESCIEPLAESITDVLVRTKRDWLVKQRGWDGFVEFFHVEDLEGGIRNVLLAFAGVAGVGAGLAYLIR
Mcl1 Noxa PPI – Mcl-1/Noxa binding inhibitors, primary screen, biochemical, TR-FRET, 1536-well; Induced myeloid leukemia cell differentiation protein Mcl-1 (Homo sapiens), Q07820; TR-FRET Mcl-1/Noxa peptide binding, 2 h; inhibition, % at 21.7 µM; 220,000 tested, 1.5% active; AID 1022, 2008;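 active means compounds that cut the protein-peptide binding signal by more than 50% relative to plate controls in a single-dose test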;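 further: His-tagged Mcl-1 with rhodamine Noxa BH3 peptide and terbium anti-His antibody; 0% = Mcl-1 plus Noxa peptide wells and 100% = peptide-only wells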
Mcl1-Bid inh – Mcl-1/Bid binding inhibitors, primary screen, biochemical, TR-FRET, 1536-well | Induced myeloid leukemia cell differentiation protein Mcl-1 (Homo sapiens), Q07820 | TR-FRET Mcl-1/Bid-Dy647 peptide binding | inhibition, % at 21.7 µM | 220,000 tested, 0.97% active;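 active means compounds that cut the binding signal by more than half at the single screening dose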;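 further: His-tagged Mcl-1 with europium anti-His antibody binding Bid BH3 peptide; 0% = Mcl-1 plus peptide wells and 100% = peptide-only wells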
MCL1-BIM inh – inhibitors of MCL1 binding to BIM-BH3, primary screen, biochemical, fluorescence polarization; GST-MCL1 / FITC-Bim-BH3 fluorescence polarization; inhibition, % at 10.9 µM; 320,000 tested, 0.68% active;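 active means inhibition above the mean inhibition of all tested compounds plus 3 SD, set per campaign, cut at about 40% in these data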;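 further: 0% = DMSO wells and 100% = unlabeled Bim-BH3 peptide control; higher means more loss of mP so more displacement of Bim peptide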
TNF death inh – inhibitors of TNF-alpha triggered necroptosis, primary screen, cell-based, Jurkat FADD-/-, single concentration. Jurkat FADD-/- TNF necroptosis rescue, ATP luminescence, 24 h; 0 = TNF only, 100 = no-TNF cells. activation (protection from cell death), % at 10 µM. 220,000 tested, 0.068% active. AID 463075, 2010;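 active means activation, meaning protection from cell death, of at least 50% relative to plate controls; inactive means activation below 50%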;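 further: necroptosis triggered by 40 ng/mL TNF-alpha added together with compound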
L929 necroptosis – inhibitors of zVAD-triggered necroptosis, primary screen, L929 cells. 220,000 tested, 0.38% active. L929 zVAD necroptosis rescue, ATP luminescence, 24 h; with zVAD 60 µM. AID 1377, 2008. viability rescue, % at 10 µM;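 active means activation, scaled between plate controls, above about 75%, limit read from the data; inactive means activation under that limit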;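 further: 0% = zVAD with DMSO and 100% = DMSO alone without zVAD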
An asterisk follows results filed as active; nt = not tested or not shown. The list is not random: actives were taken first. Their share in the collection is about 2.4%.

SMILES | Mcl-1 Bim block | Mcl1 Noxa PPI | Mcl1-Bid inh | MCL1-BIM inh | TNF death inh | L929 necroptosis
CCCc1c(C(=O)N/N=C/c2ccccc2C(F)(F)F)nnn1-c1nonc1N | nt | nt | nt | -5.6 | nt | nt
O=C(NC(Cc1ccccc1)C(=O)Oc1ccc2c(C(F)(F)F)cc(=O)oc2c1)OCc1ccccc1 (stereo not drawn) | 4.0 | 5.4 | -9.2 | 40.6* | 1.4 | 1.2
COc1ccc(NC(=O)c2cccc(N3C(=O)c4cccc([N+](=O)[O-])c4C3=O)c2)cc1 | nt | nt | nt | -5.9 | nt | nt
COc1ccc(N2CCN(C(=O)Cn3nnc(-c4ccc(N(C)C)cc4)n3)CC2)cc1 | 0.0 | 52.3* | 60.5* | -3.2 | 0.4 | 2.0
COc1ccc(C(=O)NCC(=O)N2CCCCC2)cc1OC | 1.0 | 1.5 | -25.0 | 1.8 | -1.0 | 1.1
CC(C)Cn1c(SC(C)C(=O)NC2CC2)nnc1-c1ccccc1F (stereo not drawn) | nt | nt | nt | -17.0 | nt | nt
Cc1cc(=O)oc2cc(OCC(=O)N/N=C/c3cc([N+](=O)[O-])ccc3O)ccc12 | 0.0 | 73.2* | 81.5* | 9.7 | -6.2 | 3.0
CCc1ccc(CCC(=O)Nc2ccc(C)cc2C)o1 | -1.0 | 37.5 | 84.5* | 5.4 | 0.8 | 0.4
O=C(Nc1ccc2c(c1)OCO2)NC1(C(F)(F)F)Oc2ccccc2O1 | 1.0 | 18.7 | -40.5 | 18.4 | -0.6 | -0.6
O=C1CC(c2ccc(O)cc2)Oc2cc(O)cc(O)c21 (stereo not drawn) | 0.0 | 9.6 | 33.4 | 5.9 | 0.1 | 3.4
Cc1ccc(S(=O)(=O)N(C)CC(O)Cn2c3ccccc3c3ccccc32)cc1 (stereo not drawn) | 0.0 | 6.8 | 72.4* | 8.3 | -0.4 | 0.0
Cc1cccc(C)c1OCC(O)CN1CCN(c2ccccn2)CC1 (stereo not drawn) | -3.0 | 29.8 | 1.6 | -4.3 | 1.1 | 1.9
COc1ccc(C(=O)/C=C/Nc2cccc(O)c2)cc1 | 5.0 | 5.9 | -30.9 | 48.3* | -2.7 | 0.6
CCc1noc(C)c1C(=O)N1CCN(S(=O)(=O)c2cccs2)CC1 | nt | nt | nt | 3.6 | nt | nt
CC(C)(C)OC(=O)NCCCC1=CC2=CC(=O)C(C)(OC(=O)c3ccc(Cl)nc3)C(=O)C2=CO1 (stereo not drawn) | nt | nt | nt | 85.3* | nt | nt
O=C(CSc1nnc2scc(-c3ccccc3)n12)N1CCN(Cc2ccccc2)CC1 | -1.0 | 28.3 | 94.7* | 2.2 | 1.0 | -0.3
C[C@H](NC(=O)c1nc[nH]c1C(=O)N1CCc2ccccc2C1)C(=O)OCc1ccccc1 | nt | -12.2 | -42.9 | -5.9 | 0.2 | -0.1
COc1ccc2c(Cl)c(C(=O)N/N=C/c3cccnc3)sc2c1 | nt | nt | nt | -7.7 | nt | nt
O=C1NN(c2ccc(F)c(Cl)c2)C(=O)/C1=C\c1cccc(OC(=O)c2cccs2)c1 | -1.0 | 94.0* | 45.4 | 13.3 | 0.3 | 0.2
COc1ccccc1C1CC(c2ccccc2)Nc2ncnn21 (stereo not drawn) | -4.0 | 14.1 | 97.3* | 2.1 | -2.4 | 0.0
Cc1ccccc1C(=O)Nc1nc(-c2cccnc2)cs1 | nt | 74.9* | 17.9 | 9.8 | -1.5 | 0.0
N=C1S/C(=C\c2ccc(-c3ccccc3C(=O)O)o2)C(=O)N1c1ccc2c(c1)OCO2 | 3.0 | 59.5* | -0.1 | nt | 1.0 | 0.7
CC(=O)c1cccc(NC(=O)Nc2cccnc2)c1 | -1.0 | 2.5 | -0.7 | 0.3 | 1.5 | -0.1
CCc1ccc(S(=O)(=O)Nc2ccc(Br)cn2)cc1 | nt | nt | nt | -1.1 | nt | nt
Cc1onc(-c2c(Cl)cccc2Cl)c1C(=O)N=C(N)N1CCCC1 | nt | 3.2 | -7.2 | 1.3 | -0.1 | 1.0
SMILES | Mcl-1 Bim block | Mcl1 Noxa PPI | Mcl1-Bid inh | MCL1-BIM inh | TNF death inh | L929 necroptosis
CCn1c(C)cc(C=C2C(=O)c3ccccc3C2=O)c1C | 7.0 | 30.6 | -77.7 | nt | 0.7 | 56.9
O=C(O)C1Nc2c(O)cccc2C2C=CCC12 (stereo not drawn) | -2.0 | 115.4* | 86.0* | 90.4* | -1.1 | -0.1
O=[N+]([O-])c1ccccc1-c1ccc(/C=N/n2cnnc2)o1 | -2.0 | 18.0 | -31.2 | 13.9 | -5.8 | -0.1
CC(=O)c1ccc(S(=O)(=O)Nc2ccc(-c3ccc4nnc(C)n4n3)cc2)cc1 | 2.0 | 54.8* | -3.1 | 26.5 | -4.3 | 2.5
COc1ccc2ccc(C(C)(C(C)=O)C(=O)OC(C)C)cc2c1 (stereo not drawn) | nt | nt | nt | 0.5 | nt | nt
O=C(NC1CCC(O)CC1)c1cc(-c2ccco2)nc2ccccc12 (stereo not drawn) | 0.0 | 54.5* | -43.2 | 38.6 | -0.6 | 1.9
NC(=O)c1cc2ccccc2oc1=NCc1ccccc1 | 0.0 | -14.1 | 11.7 | 6.3 | -2.3 | 0.5
CC(=O)N1CCc2cc(Br)cc(S(=O)(=O)N3CCC(C(=O)O)CC3)c21 | nt | nt | nt | 0.2 | nt | nt
CC1Cc2cc(/C(O)=C3/C(=O)C(=O)N(CCCn4ccnc4)C3c3ccc(F)cc3)ccc2O1 (stereo not drawn) | nt | nt | nt | -0.5 | nt | nt
COC(=O)c1c(-c2cccnc2)csc1NC(=O)c1cc(C)on1 | -3.0 | 57.5* | -8.0 | -16.0 | 4.7 | -0.1
COCc1cc(=O)n2[nH]c(-c3ccsc3-n3c(C)ccc3C)cc2n1 | -3.0 | 68.9* | -24.8 | 7.5 | -0.1 | -0.3
COc1cccc(C2/C(=C(/O)c3ccc4c(c3)OCO4)C(=O)C(=O)N2CCN2CCOCC2)c1 (stereo not drawn) | nt | nt | nt | -3.1 | nt | nt
O=C(O)c1ccccc1NSc1ccccc1[N+](=O)[O-] | 51.0* | 21.9 | 2.3 | 20.1 | -0.9 | 0.5
CCN(CC)c1ccc(NC2=C(Cl)C(=O)c3ccccc3C2=O)cc1 | -2.0 | 89.1* | 7.2 | 10.7 | -13.8 | 3.5
COc1ccc(S(=O)(=O)Nc2cc3c4c(c2)CCN4C(=O)CC3)cc1 | nt | nt | nt | 2.3 | nt | nt
C=CCOc1ccc(/C=C/C(=O)Nc2ccc(C(=O)NC)cc2)cc1 | -7.0 | 6.4 | 5.6 | -37.0 | -0.1 | nt
Cc1ccc(-c2ccc(C#N)c(=O)n2CC(=O)N(C)C)cc1 | nt | nt | nt | 5.2 | nt | nt
Cc1ccc[n+](-c2nc([O-])sc2/C=N/Nc2ccc([N+](=O)[O-])cc2)c1 | nt | 28.2 | -81.6 | 40.3* | 1.7 | -0.1
Cc1csc(Nc2ccccc2)[n+]1-c1ccccc1 | 0.0 | 5.1 | -16.4 | -3.1 | 56.0* | 0.9
O=C(Nc1ccc2[nH]c(=S)sc2c1)Nc1ccccc1F | nt | 55.5* | -147.1 | 6.5 | -15.1 | 2.4
O=C(O)C(O)c1ccco1 (stereo not drawn) | -2.0 | 67.3* | -25.1 | nt | 1.6 | 0.1
Cc1ccc(OCC(=O)N2CCC(N3CC(C)CC(C)C3)CC2)cc1 (stereo not drawn) | nt | nt | nt | 0.5 | nt | nt
Cc1ccc(C(=O)NCC(=O)OCc2cccc(Br)c2)cc1 | nt | nt | nt | -1.7 | nt | nt
CCCNC(=O)CCCCn1c(=S)[nH]c2c([nH]c3ccc(OC)cc32)c1=O | -4.0 | 10.6 | -30.2 | 4.6 | -0.2 | 2.2
